Test [1] in a line: Viability qHTS for spleen associated tyrosine kinase inhibitor (SYKi) naive MV4-11 cells (AID 1963823). Note: nearly all actives have a fitted effect of over 40% in size. The gist of the method: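 Read-out: CellTiter-Glo luminescence. Exposure: 72 hr, 37 C, 5% CO2, 95% humidity. Cells: MV4-11 without SYK inhibitor history, 500/well, qHTS format.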
For orientation: Quantitative high-throughput screening tests each substance at several concentrations.

The nature of test [2]: Viability qHTS for spleen associated tyrosine kinase inhibitor (SYKi) drug resistant MV4-11 cells (AID 1963824). Note: nearly all actives have a fitted effect of over 35% in size. The method, boiled down:
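SYK inhibitor-resistant MV4-11 AML cells, 500 per well, added to predispensed compounds and incubated 72 hr at 37 C, 5% CO2. Viability measured by CellTiter-Glo luminescence after 10 min at room temperature.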

A short description of test [3]: Cellular viability qHTS for adrenocortical cancer (ACC) cell line SW-13 (AID 1963989).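 For activity (max response): cells grown in serum-free medium with ITS supplement; % is set by controls: 0 for no effect and ±100 for the full control effect.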 Note: nearly all actives have a fitted effect of over 65% in size. To be noted: SW-13 ACC cells viability, CellTiter-Glo, 48 h; activity (max response): stronger effect = lower value. The gist of the method:
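48 h treatment, SW-13 in ITS/DMEM serum-free; doses up to 46 uM; readout CellTiter-Glo luminescence; curve fit four-parameter logistic.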

The nature of test [4]: Cellular viability qHTS for adrenocortical cancer (ACC) cell line NCI-H295R (AID 1963990). Note: nearly all actives have a fitted effect of over 60% in size. The gist of the method:
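Compound titrations (up to 46 uM final) are applied to NCI-H295R cultures for 48 h at 37C. Viable cell number is estimated by CellTiter-Glo signal, normalised to DMSO and doxorubicin controls.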

Values joined by “and” are separate entries in the source; they are usually repeats but may differ in a detail not shown here. Equal values may be shown once. Inconclusive results are not listed. Unmarked numbers belong to inactive results. Active and inactive are the calls of the source. Calls come from the whole dose curve; as a rule, active = well fitted curve in the direction sought with a large enough effect; inconclusive = small, poorly fitted or top-dose-only effect, or another doubt; inactive = no such curve, though single readings can be large; an effect the other way counts as inactive or inconclusive.
Potency is the fitted concentration of half-maximal effect.

Regarding `Cc1ccc(S(=O)(=O)Nc2cc(-c3ccc(C#N)s3)ccc2C)cc1`, the Potency in test [1] is 29.5 nM (active); in test [2] it was 33.2 nM (active); in test [3] it was 44.7 nM (active); in test [4], 31.6 nM (active).

For `Nc1nc(N)c(-c2ccccc2)s1`, the Potency entry in test [1], in test [2] and in test [4] was “inactive” throughout. Besides, in test [3], the activity (max response) was 6.99%.

In the case of `C[N+]1(C)[C@@H]2CC(OC(=O)[C@H](CO)c3ccccc3)C[C@H]1[C@@H]1O[C@@H]12` (stereo not given in full), the Potency result in test [1], in test [2] and in test [4] was “inactive” in each case. Further, the activity (max response) in test [3] was 8.81% and 11.1%.

Regarding `O=C(O)c1ccccc1C(=O)Nc1ccc(S(=O)(=O)Nc2nccs2)cc1`, the Potency result in test [1], in test [2] and in test [4] was “inactive” each time. Further, the activity (max response) in test [3] was -9.68%.

Take `Cc1ccc(C(=O)Nc2ccc(CN3CCN(C)CC3)c(C(F)(F)F)c2)cc1C#Cc1cnc2[nH]ncc2c1`: the Potency entry in test [1] and in test [2] was “inactive” each time. In addition, the Potency in test [3] is 1780 nM (active); in test [4], 5010 nM (active).

Consider `C#Cc1ccc(-c2ccccc2F)cc1`, for which the Potency entry in test [1], in test [2] and in test [4] was “inactive” throughout. Moreover, the activity (max response) in test [3] is -5.81%.

For the compound `O=C1NC(=O)[C@@H](c2c[nH]c3ccccc23)[C@H]1c1cn2c3c(cccc13)CCC2`, the Potency in test [1] was 833 nM (active); in test [2], 742 nM (active); in test [3], 398 nM (active); in test [4], 355 nM (active).

Regarding `c1ccc(CN(CC2=NCCN2)c2ccccc2)cc1`, the Potency result in test [1], in test [2] and in test [4] was “inactive” each time. For the same compound, the activity (max response) in test [3] is 0.264%.

With `CCCCc1nc2cc(/C=C/C(=O)NO)ccc2n1CCN(CC)CC`, the Potency in test [1] was 411 nM (active) and 525 nM (active); in test [2], 291 nM (active) and 468 nM (active); in test [3], 2000 nM (active); in test [4], 708 nM (active).

Consider `COc1ccc(CCN2CCC(Nc3nc4ccccc4n3Cc3ccc(F)cc3)CC2)cc1`, for which the Potency in test [1] was 4220 nM (active); in test [2], 8410 nM (active); in test [3], 20600 nM (active); in test [4], 14600 nM (active).

For the origin of these results see PubChem BioAssay (NCATS).
